Laboratory results from PubChem BioAssay AID1851 (National Center for Advancing Translational Sciences (NCATS), 2009).
Where “and” joins values, the source holds several entries; their conditions need not be identical. Equal values may be shown once. The whole screen tested about 16,000 compounds, of which about 5,700 (36%) were called active. Not shown: some 24% with an inconclusive outcome. Calls follow the shape of the dose curve; as a rule, active = well fitted curve in the direction sought with a large enough effect; inconclusive = small, poorly fitted or top-dose-only effect, or effect the other way; inactive = no such curve, though single readings can be large or run the other way. This is one part of the list. More than one record can exist for a structure, and the calls need not agree.

Molecular target: Cytochrome P450 1A2 (Homo sapiens) (UniProt P05177)
Sequence (P05177 whole entry, looked up): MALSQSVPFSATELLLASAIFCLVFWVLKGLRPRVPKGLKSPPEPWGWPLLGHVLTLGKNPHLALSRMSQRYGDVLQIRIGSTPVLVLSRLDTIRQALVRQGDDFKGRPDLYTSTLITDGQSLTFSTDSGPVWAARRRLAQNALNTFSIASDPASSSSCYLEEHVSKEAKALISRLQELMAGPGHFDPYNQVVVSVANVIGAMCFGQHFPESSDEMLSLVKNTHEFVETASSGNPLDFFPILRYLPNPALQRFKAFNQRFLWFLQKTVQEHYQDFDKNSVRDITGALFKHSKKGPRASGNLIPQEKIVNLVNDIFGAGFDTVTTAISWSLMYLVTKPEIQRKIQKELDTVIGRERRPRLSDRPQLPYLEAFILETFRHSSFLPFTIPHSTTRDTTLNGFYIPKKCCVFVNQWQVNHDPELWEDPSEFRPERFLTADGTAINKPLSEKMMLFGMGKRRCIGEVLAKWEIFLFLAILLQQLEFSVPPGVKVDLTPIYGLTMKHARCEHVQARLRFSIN
Test: Cytochrome panel assay with activity outcomes
Settings: recombinant CYP, pro-luciferin dealkylation, luminescence, p450-cyp1a2; series mostly up to 57.1 µM; activity, negative = inhibition: at the top concentration
% is scaled to controls: 0 for no effect and ±100 for the full control effect.

Compound | AC50 | activity, negative = inhibition
CCOC(=O)/C(C#N)=C\c1ccc(OCC(=O)Nc2ccc(C)cc2C)c(OC)c1 | – | -9.06% (inactive)
CO/N=C(/CNC(=O)c1ccc(Cl)cc1Cl)c1ccc(Cl)cc1 | 2.51 µM (active) | –
O=C(CCc1nc2ccccc2c(=O)[nH]1)OCC(=O)N1CCN(S(=O)(=O)c2ccccc2)CC1 | – | -26.8% (inactive)
Cc1nn(CC(=O)NCCN2CCOCC2)c(C)c1[N+](=O)[O-] | – | 8.46% (inactive)
OC(c1ccccc1)(c1ccc(F)cc1)C(c1ccccc1)N1CCOCC1 (stereo not drawn) | – | -5.57% (inactive)
Cc1cccc(-c2noc(-c3cc4ccccc4oc3=O)n2)c1 | 3.16 µM (active) | –
Cc1oc(-c2ccccc2Cl)nc1CSCC(=O)NC1CC1 | 15.8 µM (active) | –
O=c1[nH]c(=S)[nH]c2c1CN(CCCN1CCOCC1)CN2 | – | -13.5% [at 2.29 µM] (inactive)
O=C(c1cc(C(F)(F)F)cc(C(F)(F)F)c1)N1CCC2(CC1)CCN(c1ncccn1)CC2 | – | -0.853% (inactive)
Nc1ncnc(N(c2ccccc2)C2CCCCC2)c1[N+](=O)[O-] | – | 11.3% (inactive)
Cc1ccc(N=Nc2c(N)n(-c3ccccc3)[nH]c2=O)cc1 | 2.82 µM (active) | –
Fc1ccccc1NC(=S)NCCc1ccccc1 | 5.62 µM (active) | –
Cc1cc(Nc2ccc(Cl)cc2)nc(N)n1 | 10 µM (active) | –
Cc1ccccc1-n1ncc2c(SCC(=O)N3c4ccccc4CC3C)ncnc21 (stereo not drawn) | – | -27.5% (inactive)
Cc1cc(C)nc(NN2C(=O)/C(=C/c3ccccc3)SC2=S)n1 | – | -1.03% (inactive)
Cc1cnc(CNc2ccnc(-c3cccc(NS(C)(=O)=O)c3)n2)cn1 | 20 µM (active) | –
CCCc1nnc(SCC(=O)O)n1/N=C/c1ccc2c(c1)OCO2 | 15.8 µM (active) | –
O=C1[C@@H]2[C@H]3[C@H](O)[C@H](O)C/C(=N/OCc4ccccc4)[C@@H]3CC[C@H]2C(=O)N1c1ccc(F)cc1F | – | 4.37% [at 11.4 µM] (inactive)
Cc1nnc(SCC(=O)N2CC(=O)Nc3ccccc32)n1Cc1ccccc1 | – | 2.82% (inactive)
CCOC(=O)/C(C(N)=NCCCO)=C(/O)c1ccccc1 | – | -29.7% (inactive)
Cc1ccccc1CN1C2=NCCN2C(=O)C2=C1CCN(Cc1ccccc1)C2 | – | -2.99% [at 11.4 µM] (inactive)

Compound | AC50 | activity, negative = inhibition
O=C(Nc1ccc(F)cc1)c1ccc(-n2ccnc2)nc1 | 0.501 µM (active) | –
COc1ccc(NC(=O)N2CCCC3(CCNCC3)C2)cc1 | – | -1.6% (inactive)
Cc1ccc[n+](CC(=O)c2cc3ccccc3oc2=O)c1 | – | 6.85% (inactive)
CS(=O)(=O)Nc1cccc(-c2cncnc2NCc2cccnc2)c1 | 15.8 µM (active) | –
COc1ccc(NC(=O)CCSc2cc(C)c3ccccc3n2)cc1 | 7.08 µM (active) | –
Cn1cccc1C(=O)N1CCC2(CC1)CN(c1ccncc1)C2 | – | 0.971% (inactive)
Cc1ccc(C)c(-c2cc(C(=O)NCc3cccs3)c3ccccc3n2)c1 | 2.24 µM (active) | –
O=C(c1cccs1)N1CCN(C(=O)C(c2ccccc2)c2ccccc2)CC1 | – | -5.01% (inactive)
COc1ccc(NC(=O)CCOc2ccccc2)cc1 | 3.55 µM (active) | –
CCOc1ccc(-c2nnc3n2N=C(c2ccc(OC)cc2)CS3)cc1 | 3.55 µM (active) | –
COc1cc2cc(CN(CCCO)S(=O)(=O)c3ccccc3Cl)c(=O)[nH]c2cc1OC | – | -22.7% (inactive)
COc1ccc(Cc2nnc(NC(=O)c3ccc(Cl)c([N+](=O)[O-])c3)s2)cc1 | – | 9.74% (inactive)
O=C(O)CSc1sc(=S)sc1SCC(=O)O | 12.6 µM (active) | –
CO[C@@H]1COC(=O)CC=C[C@@H](C)[C@@H]2C=C[C@@H](O)[C@@H](COC(=O)C/C=C\[C@H]1C)O2 | – | -5.43% [at 11.4 µM] (inactive)
CCC(C)(C)c1ccc(Oc2cccc(C(=O)O)c2)cc1 | – | -13.7% [at 11.4 µM] (inactive)
CCc1c(C)nc2ncnn2c1NCCc1ccc(OC)cc1 | 15.8 µM (active) | –
C[C@@H]1O[C@@H](O)[C@@H](O)[C@H](O)[C@H]1O | – | -2.48% [at 11.4 µM] (inactive)
CCC(C)C(NC(=O)OCc1ccccc1)C(=O)OCN1C(=O)c2ccccc2C1=O (stereo not drawn) | – | -13.3% (inactive)
CCc1cccc2c(-c3ccccc3)c3c(nc12)OCC3 | 0.316 µM (active) | –
CCc1ccccc1NC(=O)CSc1nc(-c2ccccc2)nn1C(=O)c1cccc([N+](=O)[O-])c1 | 3.16 µM (active) | –
CC(C)(C)OC(=O)N1CCCC1C(=O)NCCc1ccccc1 (stereo not drawn) | – | -12.5% (inactive)

Compound | AC50 | activity, negative = inhibition
CCOc1ccc(Cl)cc1CNCCNCCO | 15.8 µM (active) | –
O=C(Nc1ccc2nc(SCc3ccc(Cl)cc3)sc2c1)c1ccccc1C(=O)N1CCOCC1 | – | -12.7% (inactive)
N#Cc1cccc(NC(=O)N2CCCC3(CCN(C(=O)c4csnn4)CC3)C2)c1 | – | 10.4% (inactive)
Nc1nc(N)c2[nH]c(CNc3ccc(C(=O)O)cc3)nc2n1 | – | -9.57% [at 11.4 µM] (inactive)
C[C@@](N)(Cc1c[nH]c2ccccc12)C(=O)O | – | -11.5% [at 11.4 µM] (inactive)
C/C(=N\O)c1ccc2[nH]ccc2c1 | 4.47 µM (active) | –
Clc1cccc(Oc2cnc3ccccc3n2)c1 | 2.51 µM (active) | –
CCOC(=O)c1cnc2cc(-c3ccc(C(C)(C)C)cc3)nn2c1N | – | -13.4% (inactive)
Cc1ccc(CCNC(=O)C2CC(c3ccccc3[N+](=O)[O-])=NO2)cc1 (stereo not drawn) | 6.31 µM (active) | –
CCCCOC(=O)CSc1nnc(-c2cc(OC)c(OC)c(OC)c2)o1 | 31.6 µM (active) | –
O=C(O)C1=CCNCC1 | inactive | –
COC(=O)[C@@H]1[C@@H](O)[C@]2(O)c3ccccc3O[C@]2(c2ccccc2)[C@H]1c1ccccc1 | – | -6.42% [at 11.4 µM] (inactive)
O=S(=O)(Nc1ccc(Cc2ccncc2)cc1)c1ccc(Cl)c(Cl)c1 | 0.126 µM (active) | –
COC(=O)C/C=C1\c2ccccc2[C@H](OC)[C@H]1C | – | -6.47% [at 11.4 µM] (inactive)
CC(Oc1ccc(O)cc1)(P(=O)(O)O)P(=O)(O)O | – | 8.37% (inactive)
N#Cc1cc2nc(O)c(O)nc2cc1[N+](=O)[O-] | inactive and 39.8 µM (active) | –
N=C1[C@@H](O)[C@]2(I)c3ccccc3N3C(=N)[C@H](O)[C@@H]4c5ccccc5N1[C@@H]4[C@@H]32 | 2.51 µM (active) | –
CC(C)CN1CCC2(CC1)CCN(C(=O)c1cccn1C)CC2 | – | 9.28% (inactive)
COc1ccc(CNc2ncncc2-c2ccc3c(c2)OCO3)c(OC)c1 | 0.501 µM (active) | –
Cc1cc(C)nc(SCC(=O)N/N=C\c2sccc2C)n1 | 12.6 µM (active) | –
Cc1ccc(NC(=O)CSc2nnc(-c3ccncc3)o2)cc1 | – | -19.3% (inactive)
